# Test results reported in PubChem BioAssay (EPA / NIEHS).
# Values joined by “and” are separate entries in the source; they are usually repeats but may differ in a detail not shown here. Equal entries are not always repeated. Records with an inconclusive call do not appear. Active and inactive are the calls of the source. How the source made its calls: active means hit-call score of the fitted dose curve at least 0.9, where 1 is the maximum; inconclusive means response in the unintended direction; inactive means score below 0.9.
# Assays:
# [1] = ATG_M_19_XSP2: Attagene TRANS-FACTORIAL Multi-Species (XSP2) HepG2 Assay for M32 Transcription Factor (Internal Marker) (AID 2283822)
# In short: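 Internal background marker in a multi-species nuclear receptor TRANS panel: transfected HepG2 cells exposed 24 h, with 3 nM 6-alpha-fluorotestosterone and 1.5 nM norgestrel present. Readout is RT-PCR of reporter transcripts resolved by capillary electrophoresis, gain-of-signal versus DMSO.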
# [2] = test system: frog Androgen Receptor (AR), gene 399456; experiment: ATG_frAR_XSP2: Attagene TRANS-FACTORIAL Multi-Species (XSP2) HepG2 Assay for frog Androgen Receptor (AR) (AID 2283824);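 further: actives raise reporter signal above DMSO so AC50 reflects agonist-like induction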
# In short: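 HepG2 cells transiently transfected with GAL4-UAS reporter units and frog (Xenopus laevis) AR-Gal4 chimera; reporter mRNA measured 24 h after dosing by RT-PCR and capillary electrophoresis. Gain of signal fitted relative to DMSO baseline.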
# [3] = test system: zebrafish Androgen Receptor (AR), gene 100005148; experiment: ATG_zfAR_XSP2: Attagene TRANS-FACTORIAL Multi-Species (XSP2) HepG2 Assay for zebrafish Androgen Receptor (AR) (AID 2283825);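 further: hits raise reporter mRNA above DMSO so AC50 reflects agonist-type gain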
# In short: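 Zebrafish AR–GAL4 chimera transiently expressed with GAL4-UAS reporter in HepG2 cells, co-stimulated with 3 nM 6-alpha-fluorotestosterone and 1.5 nM norgestrel; 24 h dosing, reporter mRNA read by RT-PCR/capillary electrophoresis versus DMSO.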
# [4] = target: Estrogen receptor (Homo sapiens) (UniProt P03372); experiment: ATG_hERa_XSP2: Attagene TRANS-FACTORIAL Multi-Species (XSP2) HepG2 Assay for human Estrogen Receptor (ERa) (AID 2283827)
# Estrogen receptor (Homo sapiens), sequence (P03372 whole entry, looked up, the tested form may be a part): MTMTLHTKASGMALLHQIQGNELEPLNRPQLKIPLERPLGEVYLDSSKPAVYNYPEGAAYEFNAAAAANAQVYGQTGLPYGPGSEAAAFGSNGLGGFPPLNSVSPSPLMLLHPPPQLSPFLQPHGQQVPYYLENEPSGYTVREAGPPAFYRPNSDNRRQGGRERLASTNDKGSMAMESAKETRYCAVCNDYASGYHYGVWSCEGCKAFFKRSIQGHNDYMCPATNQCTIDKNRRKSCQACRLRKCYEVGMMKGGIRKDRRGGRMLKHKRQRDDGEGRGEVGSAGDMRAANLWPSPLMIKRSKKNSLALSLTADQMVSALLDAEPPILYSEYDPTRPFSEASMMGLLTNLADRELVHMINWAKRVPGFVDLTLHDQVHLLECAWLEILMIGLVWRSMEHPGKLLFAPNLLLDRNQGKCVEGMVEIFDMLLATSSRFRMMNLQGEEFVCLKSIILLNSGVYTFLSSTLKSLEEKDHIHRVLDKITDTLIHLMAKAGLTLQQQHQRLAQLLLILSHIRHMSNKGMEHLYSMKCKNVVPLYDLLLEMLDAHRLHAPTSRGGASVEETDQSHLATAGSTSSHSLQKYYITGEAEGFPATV
# In short: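 HepG2 cells transiently transfected with multiplexed GAL4-UAS reporters driven by chimeric receptor-Gal4 proteins, dosed 24 h with 3 nM 6-alpha-fluorotestosterone and 1.5 nM norgestrel present. Reporter mRNA by RT-PCR and capillary electrophoresis; gain-of-signal fit versus DMSO.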
smiles,measurement,setting,value
CC/C(=C(\c1ccccc1)c1ccc(OCCN(C)C)cc1)c1ccccc1,outcome,[1],inactive
CCCCCCCCOC(=O)c1ccc(O)cc1,AC50,[2],33.4 µM (active)
same,outcome,[3],inactive
same,AC50,[4],21.2 µM (active) and 3.19 µM (active)
CC(C)(C)c1ccc(S)cc1,outcome,[4],inactive
